Screens deposited in PubChem BioAssay by National Center for Advancing Translational Sciences (NCATS).
Sampled rows, rich in hits. Any-hit rate of the full collection: about 18%.
KAT2A inh: blocks human GCN5L2 histone acetyltransferase; GCN5L2 HAT assay, ThioGlo1 CoA-SH fluorescence; Potency, µM (top dose mostly 58.9 µM), most hits filed as inhibitors; 0.21% of 390,000 active; AID 504327
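Preincubate 20nM GCN5L2 with compound 15 min, RT → add 50uM ThioGlo1 + 75uM H3(1-25) + 70uM acetyl-CoA → read fluorescence 0 and 20 min. Primary qHTS; fluorescent artifacts likely.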
PLK1 PBD inh: blocks phosphopeptide binding to human PLK1 polo-box domain. AID 720504. Plk1 PBD binding of FITC phosphopeptide, fluorescence polarization. Potency, µM, usual class: inhibitors. P53350. 2.8% of 360,000 active; note: series mostly up to about 57 µM; nearly all actives have a fitted effect of over 65% in size
Target sequence (P53350 whole entry, looked up, the tested form may be a part): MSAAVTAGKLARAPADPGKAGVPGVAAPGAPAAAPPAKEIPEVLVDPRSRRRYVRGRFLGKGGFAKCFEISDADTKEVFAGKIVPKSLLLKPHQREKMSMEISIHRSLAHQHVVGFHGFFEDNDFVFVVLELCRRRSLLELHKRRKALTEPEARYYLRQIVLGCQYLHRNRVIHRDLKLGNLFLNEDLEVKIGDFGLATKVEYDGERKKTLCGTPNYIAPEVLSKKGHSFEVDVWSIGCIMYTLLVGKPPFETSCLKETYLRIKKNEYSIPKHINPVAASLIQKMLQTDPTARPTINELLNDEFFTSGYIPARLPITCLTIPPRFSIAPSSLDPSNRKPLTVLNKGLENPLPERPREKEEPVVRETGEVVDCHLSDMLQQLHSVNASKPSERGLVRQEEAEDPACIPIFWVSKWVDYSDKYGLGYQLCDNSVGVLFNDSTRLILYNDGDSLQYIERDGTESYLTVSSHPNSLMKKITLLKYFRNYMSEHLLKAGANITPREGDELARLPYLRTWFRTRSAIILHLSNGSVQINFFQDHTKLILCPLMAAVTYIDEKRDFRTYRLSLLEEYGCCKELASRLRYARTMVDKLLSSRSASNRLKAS
VDR inhibitor: vitamin D3 receptor (human) inhibition; P11473; AID 504847; VDR-SRC2-3 peptide fluorescence polarization, 2 h; 0.93% of 400,000 active; Potency, µM, most hits filed as inhibitors
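Fluorescence polarization assay measuring small-molecule disruption of VDR binding to the coregulator peptide SRC2-3. Compounds were pin-transferred (23 nl) into the reagent mix and incubated 2 h at room temperature before reading.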
TDP1 block: TDP1 (human) enzyme inhibition; recombinant TDP1, AlphaScreen DNA substrate cleavage; Potency, µM (series often up to 130 µM), actives largely listed as inhibitors; 0.28% of 350,000 active; AID 485290; note: nearly all actives have a fitted effect of over 40% in size
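E. coli-derived human Tdp1, 1 nM final. Cpd preinc 15 min RT; substrate 15 nM final, 5 min RT; AS bead mix 10 ug/ml final, 10 min RT. Signal loss = tyrosine-FITC cleavage. No-enzyme wells = max signal.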
DT40 TDP1 CPT: growth inhibition of DT40 Tdp1-/-;hTDP1 cells with camptothecin (screen for TDP1 inhibitors). AID 686979. Potency, µM (series often up to 46.2 µM), actives largely listed as inhibitors. chicken DT40 Tdp1-/-;hTDP1 cells + 20 nM CPT, ATP luminescence, 48 h. 12% of 420,000 active; note: nearly all actives have a fitted effect of over 55% in size
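Chicken DT40 Tdp1-/- cells complemented with human TDP1, 400 cells/well, exposed to compounds plus 20 nM camptothecin for at least 48 h at 37 C; viability read as ATP content by CellTiter-Glo luminescence.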
TDP1 cell noCPT: qHTS for Inhibitors of human tyrosyl-DNA phosphodiesterase 1 (TDP1): qHTS in cells in absence of CPT; DT40 Tdp1-/- hTDP1 cells, no CPT, ATP luminescence, 48 h; Potency, µM (top dose mostly 46.2 µM), most hits filed as inhibitors; 15% of 420,000 active; AID 686978, 2013; note: nearly all actives have a fitted effect of over 55% in size
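Stably hTDP1-transfected Tdp1-null chicken DT40 cells were treated with library compounds minus camptothecin and grown for at least 48 hr at 37 °C, after which cellular ATP was quantified by luminescence.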
Large screens that a line does not name were inactive. Calls come from the whole dose curve; as a rule, active = well fitted curve in the direction sought with a large enough effect; inconclusive = small, poorly fitted or top-dose-only effect, or another doubt; inactive = no such curve, though single readings can be large; an effect the other way counts as inactive or inconclusive.

Fc1ccc(N2N=C(c3cccs3)CC2c2ccccc2)cc1 (centres undefined)	TDP1 block 13µM, TDP1 cell noCPT inconclusive
CCOC(=O)c1ccc(OC(=O)c2cn(-c3ccc(C)cc3)c(=O)c3ccccc23)cc1	DT40 TDP1 CPT 16.4µM, TDP1 cell noCPT inconclusive (no result: PLK1 PBD inh)
C=C1C(=O)OC2C1CCC(C)C1C=CC(=O)C12C (centres undefined)	DT40 TDP1 CPT 3.3µM, TDP1 cell noCPT 2.9µM (no result: KAT2A inh, TDP1 block)
COc1cc(OC)c(C2=NOC(C(=O)NCCc3ccccc3)C2)cc1Cl (centres undefined)	none
COc1cc2oc(=O)cc(-c3ccc(-c4ccc(C)cc4)cc3)c2c(OC)c1OC	DT40 TDP1 CPT inconclusive, TDP1 cell noCPT inconclusive
CN(C(=O)COC(=O)c1cc([N+](=O)[O-])ccc1N1CCCC1)C1CCS(=O)(=O)C1 (centres undefined)	none
CC(=O)c1c(C)[nH]c(C(=O)OCc2cccc(C)c2)c1C	DT40 TDP1 CPT 16µM, TDP1 cell noCPT 13µM
NNC(=O)c1[nH]c2ccc(Cl)cc2c1-c1ccccc1	VDR inhibitor 79µM, DT40 TDP1 CPT inconclusive, TDP1 cell noCPT 21µM
Cc1cnc(C(=O)Nc2cccc(-c3nnc4n3CCCCC4)c2)cn1	none
CCOC(=O)COc1ccc(Br)cc1/C=C1\SC(N)=NC1=O	TDP1 cell noCPT inconclusive
Cn1cc(P(=O)(N2CCOCC2)N2CCOCC2)cc1P(=S)(N1CCOCC1)N1CCOCC1	PLK1 PBD inh 11µM, VDR inhibitor inconclusive
Cc1cccc(NC(c2ccccc2F)c2ccc3ccc(C)nc3c2O)n1 (centres undefined)	DT40 TDP1 CPT inconclusive, TDP1 cell noCPT 23µM (no result: PLK1 PBD inh)
CCn1c(COc2cccc(C)c2C)nnc1SCC(=O)N1CCN(c2ccc(OC)cc2)CC1	DT40 TDP1 CPT 21µM, TDP1 cell noCPT 21µM
Cc1csc(NC(=O)CSc2sc3c(O)cc(=O)[nH]c3c2C#N)n1	PLK1 PBD inh inconclusive
CCc1ccc(-n2c(SCC(=O)Nc3ccc(C(=O)O)cc3)nnc2-c2ccncc2)cc1	none
CC(C)(C)OC(=O)Cc1nnc(CNC(=O)c2ccccc2)s1	none (no result: KAT2A inh, PLK1 PBD inh, VDR inhibitor, DT40 TDP1 CPT, TDP1 cell noCPT)
COc1ccc(NC(=S)NC(=NS(=O)(=O)c2ccc(Cl)cc2)c2ccccc2)cc1	PLK1 PBD inh 11.9µM, DT40 TDP1 CPT inconclusive, TDP1 cell noCPT inconclusive
CCN(CC)C(=O)CSc1nc2cc3c(cc2c(=O)n1Cc1ccc(C(=O)NCCc2ccc(OC)c(OC)c2)cc1)OCO3	DT40 TDP1 CPT 13µM, TDP1 cell noCPT 21µM (no result: PLK1 PBD inh)
CCC/C=C(\CCC)C(NS(=O)(=O)c1cccc2cccnc12)c1ccc(C(=O)OC)cc1 (centres undefined)	DT40 TDP1 CPT inconclusive, TDP1 cell noCPT 23.1µM
COc1ccc(CNC(=O)c2ccccc2NC(=O)C2=C(C)OCCS2)cc1	DT40 TDP1 CPT inconclusive, TDP1 cell noCPT inconclusive (no result: KAT2A inh, VDR inhibitor, TDP1 block)
CCOC(=O)c1nn(-c2ccccc2)c(C#N)c1NC(=O)c1nn(CC)cc1Br	DT40 TDP1 CPT 15µM, TDP1 cell noCPT 18µM (no result: KAT2A inh)
O=C1CCN(CCc2ccccc2)CCN1C(CSc1ccc(Br)cc1)c1ccccc1 (centres undefined)	none (no result: KAT2A inh, PLK1 PBD inh, DT40 TDP1 CPT, TDP1 cell noCPT)
COc1ccc(-c2nc3cc(C)c(Br)c(C)n3c2Cc2ccsc2)cc1OC	DT40 TDP1 CPT inconclusive, TDP1 cell noCPT inconclusive (no result: KAT2A inh, VDR inhibitor, TDP1 block)
O=C(Cc1ccccc1)NCc1n[nH]c(=S)n1-c1ccc(Br)cc1	PLK1 PBD inh 11µM, VDR inhibitor inconclusive, DT40 TDP1 CPT inconclusive, TDP1 cell noCPT inconclusive
Cc1c(C(=O)NCC2Cc3cccc(-c4cncnc4)c3O2)c(-c2ccccc2)nn1-c1ccccc1 (centres undefined)	none (no result: KAT2A inh, PLK1 PBD inh, VDR inhibitor, TDP1 block)
COc1ccc(NS(=O)(=O)c2ccc(N3CCOCC3)c(NC(=O)c3ccccc3Cl)c2)cc1	TDP1 cell noCPT inconclusive
COc1ccc(-c2noc(Cc3ccc(Cl)cc3)n2)cc1OC	DT40 TDP1 CPT 10µM, TDP1 cell noCPT inconclusive
CC(C)(C)Cc1c(-c2ccccc2)nc2ccc(Cl)cn12	DT40 TDP1 CPT 23µM, TDP1 cell noCPT 23µM (no result: KAT2A inh, VDR inhibitor, TDP1 block)
CN(Cc1ccccc1)C(=O)c1c[nH]c2ccc(S(=O)(=O)Nc3ccccc3F)cc2c1=O	TDP1 cell noCPT inconclusive (no result: PLK1 PBD inh, TDP1 block)
Cc1cc(O)c(CN2CCN(S(=O)(=O)c3cccs3)CC2)cc1C(C)C	DT40 TDP1 CPT 23.1µM, TDP1 cell noCPT inconclusive
CCC/C=C(\CCC)C(NC(=O)OCC(C)C)c1ccc(C(=O)OC)cc1 (centres undefined)	DT40 TDP1 CPT 23.1µM, TDP1 cell noCPT 14.6µM
COc1ccc(C(CCNC(C)c2ccccc2)C(C)C)cc1 (centres undefined)	DT40 TDP1 CPT inconclusive, TDP1 cell noCPT 16µM
COc1ccc(OC)c(-c2nn(-c3ccccc3)cc2C(=O)NC2(C)CCS(=O)(=O)C2)c1 (centres undefined)	none (no result: KAT2A inh, VDR inhibitor, TDP1 block)
CC1(C(=O)Nc2ccc3c(c2)OCCO3)CN(S(C)(=O)=O)CC(=O)N1CCc1c[nH]c2ccccc12 (centres undefined)	none (no result: KAT2A inh, VDR inhibitor, TDP1 block)
Cc1nc(-c2ccc(S(=O)(=O)N3CCN(Cc4ccccc4)CC3)s2)cs1	DT40 TDP1 CPT inconclusive, TDP1 cell noCPT 9.2µM
COc1cc(C2CC(=O)Nc3cc4c(cc32)OCO4)cc(OC)c1O (centres undefined)	TDP1 cell noCPT inconclusive (no result: PLK1 PBD inh)
COc1ccccc1CNc1ccc(-c2nc(C)no2)cc1[N+](=O)[O-]	DT40 TDP1 CPT 7.3µM, TDP1 cell noCPT 7.3µM (no result: PLK1 PBD inh)
Cc1cccc(C)c1Nc1ncccc1C(=O)O	none (no result: KAT2A inh, PLK1 PBD inh, VDR inhibitor, TDP1 block)
CCCC12CN3CC(CCC)(CN(C1)C3c1ccc(OCc3ccccc3)cc1)C2=O (centres undefined)	DT40 TDP1 CPT inconclusive, TDP1 cell noCPT inconclusive (no result: PLK1 PBD inh)
Cc1ccc(S(=O)(=O)NCc2cccnc2)cc1C	none (no result: TDP1 block)
COc1ccc(C(Nc2ccccn2)c2ccc3ccc(C)nc3c2O)cc1C (centres undefined)	VDR inhibitor inconclusive, DT40 TDP1 CPT inconclusive, TDP1 cell noCPT inconclusive (no result: PLK1 PBD inh, TDP1 block)
CCOc1ccc(CC(=O)N2CCN=C2SC)cc1	VDR inhibitor inconclusive
O=C(O)C1(O)CC(O)C(O)C(O)C1 (centres undefined)	none (no result: PLK1 PBD inh)
